According to PubChem BioAssay (Tox21):
Inconclusive results are not listed. Activity calls are given as the source filed them. Unless noted, calls come from the whole dose curve; as a rule, active = well fitted curve in the direction sought with a large enough effect in the repeat runs; inconclusive = weak or mixed curves; inactive = no such curve, though single readings can be large; an effect the other way counts as inactive or inconclusive.

How the values were obtained:
[1] = target: Progesterone receptor (Homo sapiens) (UniProt P06401); test: qHTS assay to identify small molecule antagonists of the progesterone receptor (PR) signaling pathway (AID 1346795; active = well fitted inhibition curve with a large enough effect in the signal ratio in the repeat runs, not every such curve was filed as active; the % refers to the signal ratio; note: potency is the fitted concentration of half-maximal effect)
Sequence of Progesterone receptor (Homo sapiens) (P06401 whole entry, looked up): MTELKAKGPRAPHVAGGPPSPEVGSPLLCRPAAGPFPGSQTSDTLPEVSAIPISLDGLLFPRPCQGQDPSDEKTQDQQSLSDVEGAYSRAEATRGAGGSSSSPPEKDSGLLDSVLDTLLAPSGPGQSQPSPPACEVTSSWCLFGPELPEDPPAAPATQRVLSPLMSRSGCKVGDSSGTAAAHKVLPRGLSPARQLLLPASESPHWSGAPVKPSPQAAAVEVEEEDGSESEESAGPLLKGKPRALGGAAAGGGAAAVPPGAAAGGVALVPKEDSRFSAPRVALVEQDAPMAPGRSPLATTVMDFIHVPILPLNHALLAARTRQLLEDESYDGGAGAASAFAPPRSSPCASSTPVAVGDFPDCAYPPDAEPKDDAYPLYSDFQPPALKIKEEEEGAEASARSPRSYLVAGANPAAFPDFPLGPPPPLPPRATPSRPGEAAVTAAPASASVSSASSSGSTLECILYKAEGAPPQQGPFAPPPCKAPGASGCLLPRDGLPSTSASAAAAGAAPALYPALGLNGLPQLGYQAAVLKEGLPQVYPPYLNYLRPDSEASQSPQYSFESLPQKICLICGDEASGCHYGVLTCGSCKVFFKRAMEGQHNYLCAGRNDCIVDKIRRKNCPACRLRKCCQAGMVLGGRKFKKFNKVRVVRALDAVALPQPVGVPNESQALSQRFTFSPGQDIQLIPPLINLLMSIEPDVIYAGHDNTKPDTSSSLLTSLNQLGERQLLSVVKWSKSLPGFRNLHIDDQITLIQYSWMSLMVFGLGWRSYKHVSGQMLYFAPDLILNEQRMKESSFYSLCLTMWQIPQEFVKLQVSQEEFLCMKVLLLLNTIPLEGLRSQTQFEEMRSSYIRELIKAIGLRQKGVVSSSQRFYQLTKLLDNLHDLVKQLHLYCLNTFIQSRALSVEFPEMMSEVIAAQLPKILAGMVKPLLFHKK
In short: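 PR-UAS-bla HEK293T cells with beta-lactamase reporter under UAS control, in 2% charcoal-stripped FBS, treated with compounds plus 1 nM promegestone (R5020, final) for 16 hr at 37C. Read-out: FRET beta-lactamase substrate fluorescence after 2 hr at room temperature.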

[2] = qHTS assay to identify small molecule agonists of the progesterone receptor (PR) signaling pathway - cell viability counter screen (AID 1346799; calls by dose curve; note: nearly all actives have a fitted effect of over 45% in size; note: potency is the fitted concentration of half-maximal effect)
In short: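 Counter screen in the PR-UAS-bla HEK293T wells (2% charcoal-stripped FBS, 16 h compound exposure at 37 C) after the bla read. CellTiter-Glo added, 30 min at room temperature, luminescence read as cell viability.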

[3] = qHTS assay to identify small molecule antagonists of the TGF-beta/Smad signaling pathway - cell viability counter screen (AID 1346824); note: nearly all actives have a fitted effect of over 50% in size
In short: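 SBE-bla HEK 293T cells, incubated overnight, then compound plus 0.25 ng/mL TGF-beta1 (stock added) for 5 hr at 37 C. Viability was read in the same wells by CellTiter-Glo luminescence after 30 min at room temperature.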

[4] = qHTS assay to identify small molecule agonists of the TGF-beta/Smad signaling pathway - cell viability counter screen (AID 1346829); note: top concentration of the series differs between compounds; nearly all actives have a fitted effect of over 45% in size
In short: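 Compound-treated SBE-bla HEK 293T cells (5 hr, 37 C) were assessed for viability with CellTiter-Glo in parallel with the reporter read.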

[5] = qHTS assay to identify small molecule agonists of the TGF-beta/Smad signaling pathway (AID 1346859; active = well fitted activation curve with a large enough effect in the signal ratio in the repeat runs, not every such curve was filed as active; the % refers to the signal ratio; note: series mostly up to about 77 µM)
In short: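 SBE-bla HEK293T cells plated overnight, then compound exposure for 5 h at 37 C. Beta-lactamase reporter read with LiveBLAzer B/G FRET substrate after 2 h at room temperature, fluorescence at 405 nm excitation, 460/530 nm emission.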

[6] = target: Thyrotropin-releasing hormone receptor (Homo sapiens) (UniProt P34981); test: qHTS assay to identify small molecule antagonists of the thyrotropin-releasing hormone receptor (TRHR) signaling pathway (AID 1346877; active = well fitted inhibition curve with a large enough effect in the repeat runs, not every such curve was filed as active; note: series mostly up to about 51 µM)
Sequence of Thyrotropin-releasing hormone receptor (Homo sapiens) (P34981 whole entry, looked up): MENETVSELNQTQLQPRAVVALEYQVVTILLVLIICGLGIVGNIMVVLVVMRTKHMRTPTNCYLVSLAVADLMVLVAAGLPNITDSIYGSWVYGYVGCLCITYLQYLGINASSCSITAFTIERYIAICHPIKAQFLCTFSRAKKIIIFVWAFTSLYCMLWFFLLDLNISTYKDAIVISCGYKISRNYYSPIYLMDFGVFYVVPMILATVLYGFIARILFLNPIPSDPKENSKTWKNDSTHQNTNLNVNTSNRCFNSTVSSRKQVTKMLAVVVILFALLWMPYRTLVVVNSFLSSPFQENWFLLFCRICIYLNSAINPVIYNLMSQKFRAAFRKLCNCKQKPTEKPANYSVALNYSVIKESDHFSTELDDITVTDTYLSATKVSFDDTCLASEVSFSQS
In short: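 In this cell-based calcium flux format, HEK293 cells expressing TRHR received test compound for 5 min before the agonist TRH (1 nM final). Dye loading lasted 2 h at 37 °C.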

[7] = target: Thyrotropin-releasing hormone receptor (Homo sapiens) (UniProt P34981); test: qHTS assay to identify small molecule agonists of the thyrotropin-releasing hormone receptor (TRHR) signaling pathway (AID 1346891; calls by dose curve; note: series mostly up to about 58 µM)
In short: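 HEK293 cells expressing TRHR plated 18 h at 37 C/5% CO2, calcium dye-loaded 2 h at 37 C, then compound added (agonist mode); kinetic calcium fluorescence read 3 min at 1 s intervals; 15 concentrations in triplicate.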

[8] = Human pregnane X receptor (PXR) small molecule agonists, qHTS cell viability counter screen (AID 1346977); note: nearly all actives have a fitted effect of over 50% in size; note: potency is the fitted concentration of half-maximal effect
In short: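 PXR-Luc HepG2 cells (2,000/well, 5% charcoal-stripped FBS) preincubated 5 hr, then exposed to compounds 24 hr at 37 C. Viability read in the same wells by CellTiter-Fluor fluorescence, reagent added at 23 hr, 1 hr incubation.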

[9] = qHTS assay to identify small molecule antagonists of the progesterone receptor (PR) signaling pathway - cell viability counter screen (AID 1346798); note: nearly all actives have a fitted effect of over 50% in size; note: potency is the fitted concentration of half-maximal effect; for activity change, negative = cytotoxicity: series mostly up to about 92 µM
In short: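 PR-UAS-bla HEK293T cells, 3,000/well in 2% charcoal-stripped FBS medium, dosed with compounds plus R5020 agonist and incubated 16 h at 37C. Viability then measured in the same wells by CellTiter-Glo luminescence after 30 min at RT.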
% is set by controls: 0 for no effect and ±100 for the full control effect.

CC1=CC(=O)/C(=C(/C)O)C(=O)O1
inactive: Potency [1] | Potency [2] | Potency [3] | Potency [4] | outcome [5] | outcome [6] | Potency [7] | Potency [8]

Nc1nc(CC(=O)O)cs1
inactive: Potency [3] | Potency [4] | outcome [5] | Potency [7] | Potency [8]

CCN(CC)CCNC(C(=O)OCCC(C)C)c1ccccc1 (configuration not stated)
inactive: Potency [1] | Potency [4] | outcome [5] | outcome [6] | Potency [7]

CN(C)CCCNCCCN
inactive: Potency [9] | Potency [2] | Potency [4] | outcome [5] | Potency [7] | Potency [8]

Oc1ccc(O)c2c(O)cccc12
inactive: Potency [9] | Potency [2] | Potency [3] | Potency [4] | outcome [5] | outcome [6] | Potency [7] | Potency [8]

Cc1ccc(C)o1
inactive: Potency [1] | Potency [2] | Potency [3] | Potency [4] | outcome [5] | Potency [7] | Potency [8]

CCCCC(CC)COCCCN (configuration not stated)
inactive: Potency [9] | Potency [3] | Potency [4] | outcome [5] | Potency [7] | Potency [8]

O=[N+]([O-])c1cc[n+]([O-])cc1
active: Potency [8] 54.5 µM
inactive: Potency [9] | Potency [4] | outcome [5] | Potency [7]

O=C(O)c1cccc(N(Cc2cccnc2)c2ccc(OC(F)F)c(OC(F)F)c2)c1
inactive: Potency [9] | Potency [2] | Potency [3] | Potency [4] | Potency [8]

O=C(C(=O)c1ccc(Br)cc1)c1ccc(Br)cc1
inactive: activity change, negative = cytotoxicity [2] 14.5% [at 19 µM] | viability change, negative = cytotoxic [3] 7.81% [at 15.8 µM] | activity change, negative = cytotoxicity [4] 0.5% [at 15.8 µM] | activation [5] 2.2% [at 15.8 µM] | activity, negative = inhibition [6] -2.27% [at 10.5 µM] | activation [7] 0.083% [at 11.8 µM] | activity change, negative = cytotoxicity [8] -1.5% [at 19 µM]

Cn1c(N)nc2nc[nH]c2c1=O
inactive: Potency [2] | Potency [3] | Potency [4] | outcome [5] | Potency [7] | Potency [8]

Cn1c(NCCN(CCO)CCCc2ccc([N+](=O)[O-])cc2)cc(=O)n(C)c1=O
inactive: Potency [9] | Potency [2] | Potency [3] | Potency [4] | outcome [5] | outcome [6] | Potency [7] | Potency [8]

CCOC(=O)[C@H](CCc1ccccc1)N[C@H]1CCc2ccccc2N(CC(=O)O)C1=O
active: Potency [9] 21.1 µM | Potency [2] 21.1 µM | Potency [8] 26.6 µM
inactive: Potency [3] | Potency [4] | outcome [6] | Potency [7]

Nc1ccc(C(=O)N2CC3CC(CN(Cc4ccccc4)C3)C2)cc1
inactive: Potency [9] | Potency [3] | Potency [4] | outcome [5] | outcome [6] | Potency [7] | Potency [8]

CCOC(=O)C1=C(C)NC(C)=C(C(=O)OC)C1c1cccc([N+](=O)[O-])c1 (configuration not stated)
inactive: Potency [3] | Potency [4] | outcome [5] | outcome [6] | Potency [7] | Potency [8]

Cc1cccc(OCCOc2cccc(C)c2)c1
inactive: Potency [2] | Potency [3] | Potency [4] | outcome [5] | outcome [6] | Potency [7] | Potency [8]

COCCOCCOCCOCCOC
inactive: Potency [4] | outcome [5] | outcome [6] | Potency [7] | Potency [8]
active: Potency [2] 21.7 µM

O=C(O)Cc1sc(-c2ccccc2)nc1-c1ccc(Cl)cc1
inactive: Potency [1] | Potency [3] | Potency [4] | outcome [6] | Potency [7] | Potency [8]

NC1CCN(c2nc3c(cc2F)c(=O)c(C(=O)O)cn3-c2ccc(F)cc2F)C1 (configuration not stated)
inactive: Potency [9] | Potency [3] | Potency [4] | outcome [5] | outcome [6] | Potency [7] | Potency [8]

CCCCCOC(=O)c1ccc(O)cc1
inactive: Potency [3] | Potency [4] | outcome [5] | Potency [8]
active: Potency [1] 27.6 µM

Oc1ccc(Sc2ccc(O)cc2)cc1
inactive: Potency [3] | Potency [4] | outcome [5] | outcome [6] | Potency [7] | Potency [8]
active: Potency [1] 18.1 µM

C[C@H](CCC(=O)O)[C@H]1CC[C@H]2[C@@H]3[C@H](O)C[C@@H]4C[C@H](O)CC[C@]4(C)[C@H]3CC[C@]12C
inactive: Potency [9] | Potency [2] | Potency [3] | Potency [4] | Potency [7] | Potency [8]

N#Cc1c(F)cccc1F
inactive: Potency [2] | Potency [3] | Potency [4] | outcome [5] | outcome [6] | Potency [7]

CCCCCCCCCCCCC(=O)O
inactive: Potency [1] | Potency [3] | Potency [4] | outcome [5] | Potency [7] | Potency [8]
active: Potency [2] 19.4 µM

N#Cc1cc2ccccc2c2ccccc12
inactive: Potency [2] | Potency [3] | Potency [4] | outcome [5] | outcome [6] | Potency [7] | Potency [8]

CC(=O)[C@@]1(O)CC[C@H]2[C@@H]3C[C@H](C)C4=CC(=O)CC[C@]4(C)[C@H]3CC[C@@]21C
inactive: Potency [9] | Potency [4] | outcome [5] | Potency [8]

CCN(CC)CCOc1ccc2c(c1)C(=O)c1cc(OCCN(CC)CC)ccc1-2
active: Potency [9] 13.3 µM | Potency [2] 16.8 µM | Potency [8] 13.3 µM
inactive: Potency [3] | Potency [4] | outcome [5] | outcome [6] | Potency [7]

Cc1ccc(O)c([C@H](CCN(C(C)C)C(C)C)c2ccccc2)c1
active: Potency [8] 11.9 µM
inactive: Potency [1] | Potency [4] | outcome [5] | outcome [6]

Oc1ccc(Cc2ccccc2)cc1
inactive: Potency [4] | outcome [5] | outcome [6] | Potency [7] | Potency [8]
active: Potency [1] 22.5 µM

O=C1[C@H](CC[C@H](O)c2ccc(F)cc2)[C@@H](c2ccc(O)cc2)N1c1ccc(F)cc1
active: Potency [1] 23.7 µM
inactive: Potency [4] | outcome [5] | Potency [8]

Nc1ccc(C(=O)Nc2ccccc2N)cc1
inactive: Potency [3] | Potency [4] | outcome [5]
active: Potency [9] 13.3 µM

O=C(O)C(c1ccc(Cl)cc1)c1ccc(Cl)cc1
inactive: Potency [1] | Potency [3] | Potency [4] | outcome [5] | Potency [7] | Potency [8]
